# Bioassay records (PubChem)
# TRHR agonist – TRH receptor (human) agonism; P34981; TRHR cells, calcium flux fluo-8, FDSS agonist mode; activation, % at 2 µM; 360,000 tested, 0.18% active; note: 0% is about no effect
# Target sequence (P34981 whole entry, looked up): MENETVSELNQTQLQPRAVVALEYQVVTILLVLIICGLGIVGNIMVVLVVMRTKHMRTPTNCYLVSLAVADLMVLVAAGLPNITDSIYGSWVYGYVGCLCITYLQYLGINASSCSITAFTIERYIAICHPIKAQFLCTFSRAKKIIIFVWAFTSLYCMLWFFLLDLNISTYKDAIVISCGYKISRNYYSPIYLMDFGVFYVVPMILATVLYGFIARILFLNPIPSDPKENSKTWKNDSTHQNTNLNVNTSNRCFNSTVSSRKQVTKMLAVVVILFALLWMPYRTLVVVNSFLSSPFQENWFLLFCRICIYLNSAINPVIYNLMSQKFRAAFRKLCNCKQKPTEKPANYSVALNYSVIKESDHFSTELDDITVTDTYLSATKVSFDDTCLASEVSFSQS
#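 Agonist-mode FDSS calcium read (Ex 480/Em 530, 1 s cycles) in 1536-well TRHR cells with fluo-8 dye, after 10-cycle baseline and 23 nL compound addition; TRH at EC20 (10 nM final) added afterwards for the enhancer phase.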
# D1 potentiator – enhances dopamine response at the human D1 receptor; 360,000 tested, 0.036% active; HEK293 TREx D1 cells, calcium flux, dopamine EC20 potentiation; potentiation, % at 10 µM; P21728; AID 504651; in the data active = potentiation above about 30%; note: 0% is about no effect
# D1 ag – human D1 receptor agonism. HEK293 T-REx D1 cells, calcium flux, agonist mode. activation, % at 2 µM. 360,000 tested, 1% active. AID 504660; note: 0% is about no effect
#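 Tetracycline-induced HEK293 TREx D1 cells, force-coupled to calcium signalling, were dye-loaded with a no-wash calcium kit. Compound was pin-added after a 10 s baseline. Fluorescence was read kinetically at 1 cycle/s for 180 s, with calcium rises flagged as agonism.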
# D1 antagonist – human D1 dopamine receptor antagonism | activity change, negative = inhibition, % at 10 µM | P21728 | HEK293 TREx D1 cells, calcium flux, dopamine EC80; stronger effect = lower value | 360,000 tested, 3.2% active; in the data active = activity change below about -30%; note: % is set by controls: 0 for no effect and ±100 for the full control effect
#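 Antagonism measured as reduced calcium response to an EC80 dopamine addition following 180 s compound pre-read; cells were inducible HEK293 Trex D1 plated overnight at 30 C, read kinetically at 1 cycle/sec.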
# Glioma ERSR ind – ER stress response induction in glioma. Potency, µM, for the others: top-dose activation, usual class: activators. U87-MG GRP78 promoter luciferase reporter, 16 h. 420,000 tested, 0.02% active; active = well fitted activation curve with a large enough effect; note: potency is the fitted concentration of half-maximal effect; series mostly up to about 76 µM; % of control where 0% means no effect; nearly all actives have a fitted effect of over 35% in size
#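 Stably transfected U87-MG glioma cells carrying a GRP78-based luciferase sensor; 16 h compound incubation. Luminescence end-point read 10 min after Bright-Glo addition at room temperature.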
# TRHR enhancer – TRH receptor (human) allosteric enhancement; 360,000 tested, 0.66% active; TRHR cells, fluo-8 calcium fluorescence, EC20 TRH enhancement; P34981; enhancement, % at 2 µM; in the data active = enhancement above about 30%; note: 0% is about no effect
#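 TRHR-expressing cells loaded with fluo-8 calcium dye were read kinetically (ex 480/em 530) during compound addition, then stimulated with an EC20 of TRH (10 nM final). Enhancement of the Gq-mediated intracellular calcium response was scored.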
# * hit, by the source's call; . = not tested or not shown; ! = repeats disagree. The list is not random: actives were taken first. Their share in the collection is about 4%. Cut-off read from the data, not from the text of the source, unless noted: active = activation above about 30%; inactive = the rest.
SMILES,TRHR agonist,D1 potentiator,D1 ag,D1 antagonist,Glioma ERSR ind,TRHR enhancer
CC(C)Cn1c(N)c(C(=O)NCCN2CCOCC2)c2nc3ccccc3nc21,-2,1,7,-16,-3%,-3
COc1ccc(O)c(/C=N/n2c(-c3ccco3)csc2=Nc2cccnc2)c1,0,-5,4,-42*,1%,-3
Cc1ccc(C)c(S(=O)(=O)N(C)c2ccc(OC(=O)C3CCN(C(=O)Nc4ccccc4)CC3)cc2)c1,.,.,.,.,-3%,.
CCOC(=O)C1CCN(CC(=O)N(CC(C)C)c2c(N)n(CC(C)C)c(=O)[nH]c2=O)CC1,1,3,5,-2,-2%,5
CCOc1ccc(C(=S)N2CCOCC2)cc1OCC,0,0,3,1,-2%,16
CCc1nc(CN2CCCC(C(=O)Nc3ccc(-c4cccc(OC)c4)cc3)C2)c(C)[nH]1 (configuration not stated),.,.,.,.,1%,.
CN1CCN(C2Cc3ccccc3Sc3ccc(Cl)cc32)CC1 (configuration not stated),1,-6,7,-105*,-4%,13
COc1ccc(/C=N/NC(=O)C(C)Sc2ccccn2)cc1[N+](=O)[O-] (configuration not stated),0,0,5,1,-4%,30
CC(NC(=O)c1cccnc1)C(c1cccs1)N1CCN(C)CC1 (configuration not stated),0,.,3,-39*,-1%,8
O=P(OC1CCCCC1)(OC1CCCCC1)C(O)c1cccnc1 (configuration not stated),-1,2,0,7,-4%,5
CCOC(=O)c1cccc(NC(=O)c2cc3sccc3n2C)c1,-1,-7,2,-32*,-5%,2
CC(Oc1ccccc1)C(=O)N1CCN(c2ccc(N3CCOCC3)nn2)CC1 (configuration not stated),0,0,1,-4,-4%,-5
CCOc1cc(-c2nnc(SCC(=O)NCc3ccc(C)cc3)nc2-c2ccc(OC)c(OCC)c2)ccc1OC,0,-2,2,3,-3%,-2
[O-][n+]1c2c(c3c4non(O)c4ccc31)CCCC2,3,-4,21,-31*,2%,-11
COc1ccc(CCNC(=O)c2ccc(Cl)c(S(=O)(=O)N3CCCCCC3)c2)cc1,1,-3,12,4,-3%,2
CCOC(=O)c1c(-c2ccccc2)csc1NC(=O)COc1ccc2c(C)cc(=O)oc2c1,0,-8,2,6,-2%,-15
O=c1c2cc(-c3ccccc3)sc2ncn1/N=C/c1ccco1,0,-5,1,-33*,2%,6
CSc1ccc(S(=O)(=O)NCC(=O)OCC(=O)N(Cc2ccccc2)C(C)C)cc1[N+](=O)[O-],0,-10,0,-35*,16%,-8
CCCCCOc1c(Cl)cc(C(=O)N(Cc2ccc(C)o2)C2CCS(=O)(=O)C2)cc1Cl (configuration not stated),-2,-2,30*,14,8%,27
CCn1c(C)c(C)c2cc(C(=O)NCc3ccc(N(C)C)cc3)ccc21,0,-5,4,-3,-1%,-1
COc1cc2ncnc(NCc3ccc(C)o3)c2cc1OC,0,-5,1,-7,-6%,3
Cc1ccc(NC(=O)Cc2ncon2)cc1Cl,1,-3,1,-45*,-6%,0
COc1ccc(S(=O)(=O)Cc2ccc(C(=O)N3CCN(c4cccc(C)c4)C(C)C3)o2)cc1 (configuration not stated),0,.,13,-15,-3%,-3
CN(C)S(=O)(=O)c1ccc(S(=O)(=O)N2CCN(CCC#N)CC2)cc1,0,-4,-1,-33*,-5%,7
C=C(CC[C@@H](O)C(C)(C)O)[C@H]1CC[C@]2(C)[C@@H]1CCC1[C@@]3(C)CCC(=O)C(C)(C)C3CC[C@]12C (some centres not stated),.,.,.,.,1%,.
SMILES,TRHR agonist,D1 potentiator,D1 ag,D1 antagonist,Glioma ERSR ind,TRHR enhancer
Cn1c2ccccc2c(=O)c2c(=O)n(C3CCCCC3)c(-c3ccco3)nc21,11,-9,106*,-3,-1%,0
Cc1cccc(CCN2C(Nc3ccccc3)=NC[C@@H]2CC(C)C)c1,41*,11,215*,-19,6%,-24
O=C(NCCS(=O)(=O)N1CCN(c2ccccc2F)CC1)c1ccco1,0,-2,0,1,-2%,-3
CCC(C(=O)NCC1CCCO1)N(Cc1ccc(F)cc1)C(=O)CNS(=O)(=O)c1ccccc1 (configuration not stated),0,-5,1,2,-5%,-5
CCOc1ccc(NC(=O)CCN2CCN(c3ccccc3F)CC2)cc1,0,-9,1,-16,-3%,6
CC(=O)CC1(O)C(=O)N(Cc2ccccc2)c2ccccc21 (configuration not stated),0,-13,2,-85*,-4%,-21
O=C(CSc1nnc(CNc2ccc(F)cc2)o1)OC1CCCCC1,0,0,2,-31*,1%,-3
O=C(COc1ccccc1Cl)Nc1cccc(S(=O)(=O)N2CCCC2)c1,0,.,10,12,-4%,5
CCOC(=O)CSc1nc(C2CC2)cc(-c2ccc(Cl)cc2)c1C#N,0,4,12,-87*,-4%,-5
c1ccc2c(c1)CCCN2c1nc(N2CCOCC2)nc(N2CCOCC2)n1,0,8,2,9,-5%,3
CN1CCN(c2ccc(NC(=S)NC(=O)c3cccc4ccccc34)cc2)CC1,2,-15,14,-23,-1%,9
CN1C(=O)C(O)(C2COC(C)(C)CC2=O)c2cc(Br)ccc21 (configuration not stated),0,8,2,-14,2%,6
Cc1cc(-c2nnc(SCC(=O)Nc3ccc(Cl)cn3)n2N)n[nH]1,0,0,4,5,-5%,-4
COc1cccc(NC(=O)CN(C)C(C)C(=O)Nc2ccc(S(=O)(=O)N3CCCC3)cc2)c1 (configuration not stated),0,13,4,-34*,-3%,-2
CCCC(=O)c1c[nH]c(C(=O)N2CCOCC2)c1,1,.,3,24,-3%,36*
COc1ccc(-c2cc(C)no2)cc1S(=O)(=O)NCC1CCN(Cc2cc(C)ccc2C)CC1,1,-6,15,0,-3%,-1
O=S(=O)(NCCCCNS(=O)(=O)c1c(F)cccc1F)c1ccc2c(c1)OCCO2,0,0,1,-41*!,-4%,2
